The record followed here is PubChem BioAssay (EPA / NIEHS).

Read-out in one experiment: CD69, CD69 (gene 969)
Kind of experiment: BSK_LPS_CD69: BioMAP Diversity Plus: LPS Assay for CD69 Biomarker Activity (AID 2284303). The note with it: primary human HUVEC with PBMC. Put shortly: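 Human umbilical vein endothelial cells co-cultured with PBMC under LPS stimulation, chemical exposure 24 h; cell-surface CD69 measured by ELISA and fitted in the positive direction versus DMSO.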

Experiment [1] in a line: IUF_NPC2a_radial_glia_migration_120hr: Leibniz Research Institute for Environmental Medicine (IUF) 120-hour Neural Progenitor Cell Migration Assay for Radial Glia Migration (NPC2a) (AID 2284298). Summed up: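 Readout: distance in um from sphere core edge to migration-area edge, derived from Hoechst nuclei density with a threshold-defined polynomial boundary. Spheres: hNPC, GW 16-19, 0.3 mm, on PDL/laminin; exposure 5 days; DMSO is baseline.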

Experiment [2] in a line: IUF_NPC2a_radial_glia_migration_72hr: Leibniz Research Institute for Environmental Medicine (IUF) 72-hour Neural Progenitor Cell Migration Assay for Radial Glia Migration (NPC2a) (AID 2284299). Summed up:
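Primary hNPC spheres, fetal brain GW 16-19, on PDL/laminin; DMEM/F12 3:1 + 1% N2. Compound dosed day 0, 7 conc. + SC, half-medium refresh day 3. 72 h brightfield, migration distance core-to-front (um), 4 directions averaged.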

A short description of experiment [3]: IUF_NPC2b_neuronal_migration_120hr: Leibniz Research Institute for Environmental Medicine (IUF) 120-hour Neural Progenitor Cell Migration Assay for Neuron Migration (NPC2b) (AID 2284300). Summed up: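 Read-out is mean distance from sphere edge to each TUBB3-positive neuron at 120 h, expressed relative to radial glia migration distance and to DMSO baseline. Single 0.3 mm human NPC spheres differentiated on laminin under continuous compound exposure.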

Experiment [4] can be described thus: IUF_NPC3_neuronal_differentiation_120hr: Leibniz Research Institute for Environmental Medicine (IUF) 120-hour Neuronal Differentiation Assay (NPC3) (AID 2284301). Put shortly:
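Single 0.3 mm neurospheres from human fetal cortex were plated in differentiation medium containing test compound. Medium was half-replaced on day 3. After 120 h cells were fixed, immunostained and imaged, and neuronal fraction was scored against DMSO control.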

Experiment [5] can be described thus: IUF_NPC4_neurite_length_120hr: Leibniz Research Institute for Environmental Medicine (IUF) 120-hour Neuronal Morphology Assay for Neurite Length (NPC4) (AID 2284302). How it is done:
IUF_NPC2-5 is a cell-based, multiplexed assay that uses hNPC, a human primary neural progenitor cells, with measurements taken at 72 or 120 hours after chemical dosing in a 96-well plate. Human neural progenitor cells (hNPC) are generated from human fetal brain cortex at gestational week (GW) 16-19. In the neural progenitor cell migration and differentiation assay (NPC2-5), hNPCs grown as spheres are plated on an extracellular matrix and migrate and differentiate out of the sphere core. The processes radial glia migration, neuronal and oligodendrocyte migration as well as neuronal differentiation, neuronal morphology and oligodendrocyte differentiation are studied using automated phase contrast imaging and automated fluorescence imaging in combination with high content image analysis. In parallel, the cell viability is assessed using an alamar blue viability assay and the cytotoxicity using a lactate dehydrogenase dependent membrane integrity assay.IUF_NPC4_neurite_length_120hr is one of 12 assay components measured from the IUF_NPC2-5 assay. The neurite length at 120 hr is the mean length in um of all neurons (see IUF_NPC3_neuronal_differentiation_120hr) that are identified by the skeletonization algorithm in Omnisphero.Data from the IUF_NPC4_neurite_length_120hr component was analyzed at the endpoint IUF_NPC4_neurite_length_120hr in the positive analysis fitting direction relative to DMSO as the negative control and baseline of activity. Using a type of differentiation reporter, gain or loss-of-signal activity can be used to understand developmental effects.
(§1) Culture protocol: After the cell expansion period the cells are cultured for up to four weeks in which they are passaged every week as described in 3.6. Between one to three days after passaging spheres at a size of 0.3 mm are picked for the test method. For the assessment of neural progenitor cell migration and differentiation, the spheres are plated on poly-D-lysine/laminin coated 96-well flat bottom plates in differentiation medium (N2) to initiate migration and differentiation. Thereby one 0.3 mm big sphere is plated in the middle of a well. […] Therefore, half of the test condition solution (e.g. solvent control or compound dilution) is replaced by freshly prepared test condition solution.Test Method: Migration distance and cytotoxicity is determined after 72 hours based on brightfield images of each well. […] On the ICC images, migration after 120 hours, neuronal and oligodendrocyte number, neuronal morphology and neuron/oligodendrocyte specific migration is assessed. immunocytochemical staining (ICC) generates an image for each sphere. The plates are scanned using an automated high content imaging device and all nuclei and their positions are determined automatically based on their intensity and size. […]

The nature of experiment [6]: IUF_NPC4_neurite_area_120hr: Leibniz Research Institute for Environmental Medicine (IUF) 120-hour Neuronal Morphology Assay for Neurite Area (NPC4) (AID 2284305; active means hit-call score of the fitted dose curve at least 0.9, where 1 is the maximum). Put shortly:
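Neurite area is read out as the mean pixel area, excluding nuclei, of skeletonized TUBB3-positive neurons imaged after 120 h. Primary human neural progenitor spheres differentiated on poly-D-lysine/laminin with compound present from day 0. Activity was referenced to DMSO controls.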

Experiment [7] in a line: IUF_NPC2-5_cytotoxicity_72hr: Cytotoxicity Assessment at 72 hours in the Leibniz Research Institute for Environmental Medicine (IUF) Neural Progenitor Cell Migration and Differentiation Assay for Cytotoxicity (NPC2-5) (AID 2284306; active means hit-call score of the fitted dose curve at least 0.9, where 1 is the maximum;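 further: LDH release into supernatant measured by resorufin fluorescence marking membrane damage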). Put shortly: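 Membrane integrity loss was scored from fluorescence (RFU) of resorufin generated by LDH in culture supernatant, 72 h after dosing. Differentiating human progenitor spheres received seven serial compound concentrations alongside a solvent control.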

The nature of experiment [8]: IUF_NPC2-5_cytotoxicity_120hr: Cytotoxicity Assessment at 120 hours in the Leibniz Research Institute for Environmental Medicine (IUF) Neural Progenitor Cell Migration and Differentiation Assay (NPC2-5) (AID 2284307; active means hit-call score of the fitted dose curve at least 0.9, where 1 is the maximum). How it is done: IUF_NPC2-5 is a cell-based, multiplexed assay that uses hNPC, a human primary neural progenitor cells, with measurements taken at 72 or 120 hours after chemical dosing in a 96-well plate. Human neural progenitor cells (hNPC) are generated from human fetal brain cortex at gestational week (GW) 16-19. In the neural progenitor cell migration and differentiation assay (NPC2-5), hNPCs grown as spheres are plated on an extracellular matrix and migrate and differentiate out of the sphere core. The processes radial glia migration, neuronal and oligodendrocyte migration as well as neuronal differentiation, neuronal morphology and oligodendrocyte differentiation are studied using automated phase contrast imaging and automated fluorescence imaging in combination with high content image analysis. In parallel, the cell viability is assessed using an alamar blue viability assay and the cytotoxicity using a lactate dehydrogenase dependent membrane integrity assay.IUF_NPC2-5_cytotoxicity_120hr is one of 12 assay components measured from the IUF_NPC2-5 assay. It is designed to measure cytotoxicity at 120hr due to loss of membrane integrity. LDH measurements are performed from medium supernatants of each well and are based on the reduction of resazurin to resorufin measured as fluorescence signal (relative fluorescence unit) in a multiplate reader. Data from the IUF_NPC2-5_cytotoxicity_120hr component was analyzed at the endpoint IUF_NPC2-5_cytotoxicity_120hr in the positive analysis fitting direction relative to the dynamic range and baseline of activity. Using a type of viability reporter, gain-of-signal activity can be used to understand cytotoxicity effects.
as §1, with “method.” for “method. For the assessment of neural progenitor cell migration and differentiation, the spheres are plated on poly-D-lysine/laminin coated 96-well flat bottom plates in differentiation medium (N2) to initiate migration and differentiation. Thereby one 0.3 mm big sphere is plated in the middle of a well.”

Experiment [9] is described as follows: IUF_NPC5_oligodendrocyte_differentiation_120hr: Leibniz Research Institute for Environmental Medicine (IUF) 120-hour Oligodendrocyte Differentiation Assay (NPC5) (AID 2284304; active means hit-call score of the fitted dose curve at least 0.9, where 1 is the maximum;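 further: share of O4-positive cells among Hoechst nuclei found by CNN image analysis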). The method, then: IUF_NPC2-5 is a cell-based, multiplexed assay that uses hNPC, a human primary neural progenitor cells, with measurements taken at 72 or 120 hours after chemical dosing in a 96-well plate. Human neural progenitor cells (hNPC) are generated from human fetal brain cortex at gestational week (GW) 16-19. In the neural progenitor cell migration and differentiation assay (NPC2-5), hNPCs grown as spheres are plated on an extracellular matrix and migrate and differentiate out of the sphere core. The processes radial glia migration, neuronal and oligodendrocyte migration as well as neuronal differentiation, neuronal morphology and oligodendrocyte differentiation are studied using automated phase contrast imaging and automated fluorescence imaging in combination with high content image analysis. In parallel, the cell viability is assessed using an alamar blue viability assay and the cytotoxicity using a lactate dehydrogenase dependent membrane integrity assay.IUF_NPC5_oligodendrocyte_differentiation_120hr is one of 12 assay components measured from the IUF_NPC2-5 assay. Oligodendrocyte differentiation at 120 hr is determined as the number of all O4-positive cells in percent of the number of Hoechst-positive nuclei in the total neurosphere migration area (see IUF_NPC2a_ glia_migration_120hr) after 120 hr of migration/differentiation. […]

Values joined by “and” are separate entries in the source; they are usually repeats but may differ in a detail not shown here. Equal entries are not always repeated. Records with an inconclusive call do not appear. More than one record can exist for a structure, and the calls need not agree. Active and inactive are the calls of the source. How the source made its calls, unless noted: active means hit-call score of the fitted dose curve at least 0.9, where 1 is the maximum; inactive means score below 0.9.

Consider `CC(=O)c1ccc(C)cc1`, for which the result with CD69, CD69 (gene 969) was inactive.
Still for that read-out and setting: next, `CC(C)(CO)CO`: “inactive”.
A word on the AC50: it is the concentration giving half of the maximal activity seen. With `O=C(O)C(F)(F)OC(F)(F)C(F)(F)OC(F)(F)C(F)(F)C(F)(F)C(F)(F)F`, the AC50 with CD69, CD69 (gene 969) is 36 µM (active) and 32.4 µM (active).
`CC(C)Cc1ccc(C(C)C(=O)O)cc1` (stereo unspecified): the outcome in experiment [1], in [2], in experiment [3], in experiment [4], in experiment [5] and in experiment [6] was inactive. Also, the compound was classed as inactive in experiment [7] and in experiment [8].
In the case of `N[C@@H](CCC(=O)O)C(=O)O`, the compound was classed as inactive in experiment [1], in [2], in experiment [3], in [4], in experiment [5] and in [9]. Further, the compound was classed as inactive in experiment [6] and in experiment [8].
For `CCn1cc(C(=O)O)c(=O)c2ccc(C)nc21`, the result in the experiment with CD69, CD69 (gene 969) was inactive.
On the same count and under the same terms, next, `CCCO[Si](OCCC)(OCCC)OCCC`: “inactive”.
In the case of `CCCCC(CC)COC(=O)COc1ccc(Cl)cc1C` (stereo unspecified), the compound was classed as inactive in experiment [1], in experiment [2], in experiment [3], in [4], in experiment [5] and in experiment [6]. Also, the compound was classed as inactive in experiment [7] and in experiment [8].
Turning to `C=C(F)C(=O)OC(C(F)(F)F)C(F)(F)F`, the outcome with CD69, CD69 (gene 969) was inactive.
As to `CC(C)CCCC(C)(C)O`, in the experiment with CD69, CD69 (gene 969), the result was inactive.
The same measure, in the same setting: for `O=C(O)C(F)(F)C(F)(F)C(F)(F)C(F)(F)C(F)(F)C(F)(F)C(F)(F)C(F)F` the value was “inactive”; for `CCCCN(CCO)CCO`, “inactive”; for `C=C(C)C(=O)OCCC(F)(F)C(F)(F)C(F)(F)C(F)(F)C(F)(F)C(F)(F)C(F)(F)C(F)(F)F`, “inactive”.
On the same count and under the same terms, next, `c1ccc(OCCOc2ccccc2)cc1`: “inactive”; `O=S(=O)(O)C(F)(F)C(F)(F)OC(F)(F)C(F)(F)F`: “inactive”.
As for `OCC(F)(OC(F)(F)C(F)(OC(F)(F)C(F)(F)C(F)(F)F)C(F)(F)F)C(F)(F)F` (stereo unspecified), in the experiment with CD69, CD69 (gene 969), the AC50 was 4.81 µM (active) and the outcome was inactive.
Regarding `c1ccc2scnc2c1`, the outcome in [1], in experiment [2], in [3], in experiment [4], in experiment [5] and in experiment [6] was inactive. Also, the outcome in experiment [7] and in experiment [8] was inactive.
